Experimental data from PubChem BioAssay AID1220 (Sanford-Burnham Center for Chemical Genomics, 2008).
Out of some 190,000 compounds screened, about 1,300 (0.68%) were called active. Shown is part of a subset that was picked to be rich in actives. Unmarked numbers belong to inactive results. Rule as the data show it: active = inhibition above about 50%; inactive = the rest.

The molecules below were run against Mannose-6-phosphate isomerase (Homo sapiens) (UniProt P34949) (assay: human PMI inhibitors, high substrate, primary screen, biochemical, fluorescence intensity, high mannose 6-phosphate (AID 1220)). Details: recombinant PMI enzyme, coupled fluorescence intensity; at 20 µM; active compounds read high.
Sequence of Mannose-6-phosphate isomerase (Homo sapiens) (P34949 whole entry, looked up): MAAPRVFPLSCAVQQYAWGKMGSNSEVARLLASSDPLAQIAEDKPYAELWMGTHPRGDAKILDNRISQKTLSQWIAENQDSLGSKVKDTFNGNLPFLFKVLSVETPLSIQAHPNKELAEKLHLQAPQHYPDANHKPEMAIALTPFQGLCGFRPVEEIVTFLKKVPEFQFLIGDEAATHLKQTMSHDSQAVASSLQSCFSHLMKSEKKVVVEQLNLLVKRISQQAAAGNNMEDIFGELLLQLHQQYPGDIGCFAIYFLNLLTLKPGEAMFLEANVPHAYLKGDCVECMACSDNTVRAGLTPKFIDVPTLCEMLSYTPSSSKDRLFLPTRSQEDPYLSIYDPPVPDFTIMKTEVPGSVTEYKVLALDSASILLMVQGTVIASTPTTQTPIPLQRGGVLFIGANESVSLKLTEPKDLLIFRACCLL

| Compound | inhibition |
| --- | --- |
| CCOC(=O)c1c(C)oc2ccc(O)c(CN3CCCCC3)c12 | 6.2% |
| Cc1ccccc1CSCC(=O)c1c(N)n(C)c(=O)n(C)c1=O | 6.8% |
| CC(=O)c1c(C)oc2c1C(=O)c1ccccc1C2=O | -9.9% |
| Cc1ccc(N2C(=O)c3cccc(Oc4ccc(Cl)cc4)c3C2=O)c(C)c1 | 50.4% (active) |
| O=S(=O)(c1ccc(Br)cc1)N1CCN=C1SCc1cccnc1 | 0.3% |
| CC(=O)Nc1cc(N=Cc2ccc(O)cc2O)c(Cl)cc1Cl | 44.8% |
| COc1cc(NC(=O)C2=C(N3CCOCC3)/C(=C/c3ccc(Cl)cc3)CC2)cc(OC)c1OC | 23.9% |
| O=C1/C(=C\c2ccco2)CCC/C1=C\c1ccco1 | -57.2% |
| CCOC(=O)c1ccc(S(=O)(=O)N2CCN(S(=O)(=O)CC)CC2)cc1 | 4.2% |
| COCc1cc(C)nc2sc(C(=O)NCCO)c(-n3cccc3)c12 | -8.1% |
| CCN(CC)S(=O)(=O)c1ccc(N2C(=O)Nc3ccccc3N2O)cc1 | -8.2% |
| COc1ccc(/C(O)=C2/C(=O)C(=O)N(CC3CCCO3)C2c2ccc(O)c(OC)c2)cc1 (stereo not given) | 5.8% |
| c1ccc(-n2cccc2CNC2CCCCC2)cc1 | -4.6% |
| O=C(NCCCCCCNC(=O)C1CCCC1)C1CCCC1 | -0.9% |
| CC(=O)N(C)c1ccc(NC(=S)Nc2cccc3ccccc23)cc1 | 55.1% (active) |
| O=c1cc(CO)oc(C(Nc2cccc([N+](=O)[O-])c2)c2ccccn2)c1O (stereo not given) | 28.5% |
| Cc1ccc(NC2=C(NC(=O)c3ccccc3)C(=O)c3ccccc3C2=O)cc1Cl | 14% |
| CCN1C(=O)c2cccc3c(NC(=O)c4ccc(S(=O)(=O)N(C)C)cc4)ccc1c23 | 13.6% |
| CN1CN(C)c2cccc3cccc1c23 | 48.7% |
| Cc1nn(CCO)c(C)c1Oc1ccccc1O | 4% |
| CCN(CC)Cc1cc(C(C)=O)ccc1O | -8.6% |
| CN(C)C(=S)Nc1ccc2c(c1)OCO2 | 11.8% |

| Compound | inhibition |
| --- | --- |
| O=C(O)CCCNc1cc(N2CCC3(CC2)OCCO3)c2noc3c2c1C(=O)c1ccccc1-3 | 54.1% (active) |
| COc1ccc(NC(C)=O)cc1NC(C)c1nc2sc(C)c(C)c2c(=O)[nH]1 (stereo not given) | 66.6% (active) |
| CCOC(=O)c1c(NC(=O)CSc2nnc(CNC(=O)c3ccco3)n2C)sc2c1CCC2 | 4.5% |
| COc1ccc(O)c(C=NCC(C)N=Cc2cc(OC)ccc2O)c1 (stereo not given) | 51.9% (active) |
| COc1cc(OC)cc(-c2nc(-c3cccs3)no2)c1 | 10.1% |
| O=C(COC(=O)c1cccnc1)Nc1ccc2c(c1)OCO2 | 17.6% |
| Cc1noc(C)c1S(=O)(=O)N1CCC(C(=O)NCCN2CCC(C)CC2)CC1 | 7.6% |
| COCc1ccc(CN2CCc3c([nH]c4ccccc34)C2CC(C)C)o1 (stereo not given) | 52% (active) |
| CCc1ccccc1N1CC23C=CC(O2)C(C(=O)OCC(C)C)C3C1=O (stereo not given) | 7.8% |
| CCN1C(=O)/C(=C2/C=CC=CN2C)SC1=S | 9.3% |
| O=C(NC(=S)Nc1cccc2ncccc12)c1cccs1 | 67.1% (active) |
| CN1c2cccc3cccc(c23)N(C)C1c1cccs1 | 58.6% (active) |
| O=C(Cn1cc(C(F)(F)F)cc(Cl)c1=O)Nc1cc(Cl)cc(Cl)c1 | 13.7% |
| O=C(NCc1ccco1)C(=O)NCC1OCCCN1S(=O)(=O)c1ccccc1 (stereo not given) | -6.2% |
| O=[N+]([O-])c1cccc(C2Nc3cccc4cccc(c34)N2)c1 | -12.5% |
| CC1(C(=O)NC2CCCCCCC2)CCC(=O)N1CCN1CCOCC1 (stereo not given) | -8.6% |
| CCC(CC)c1nnc(NC(=O)c2ccco2)s1 | 8.5% |
| Clc1ccc(-c2cn3cc(Br)ccc3n2)cc1Cl | -15.2% |
| CN1C(=O)c2ccc(NC(=S)NC(=O)C(C)(C)C)cc2C1=O | 8.4% |
| CC1(c2ccc(Cl)cc2Cl)OCC(Cn2ccnc2)O1 (stereo not given) | 3.5% |
| O=c1c(-c2nnc(SCc3ccc(Cl)cc3Cl)o2)cccn1Cc1ccccc1 | 7.2% |
| COc1ccc(C2=NN(c3nc(C)cc(C)n3)C(=O)C2)cc1 | 51.6% (active) |

| Compound | inhibition |
| --- | --- |
| O=[N+]([O-])c1ccc2oc(C3CCCCC3)nc2c1 | 2.8% |
| CCOc1cc(N2CCOCC2)c(OCC)cc1NC(=O)c1ccccc1 | 28.4% |
| Cc1nc2ccc(NC(=S)N3CCCC3)cc2nc1C | 52.8% (active) |
| Cc1cc(N2CCN(C)CC2)nc2ccc(NC(=S)N3CCOCC3)cc12 | 23.9% |
| CCOc1cc(CNc2ccc(O)cc2)cc(Br)c1OCc1ccccc1F | 29.5% |
| CCOC(=O)c1c(C)oc2c1c1c(c3ccccc32)OCN(Cc2cccnc2)C1 | 67.3% (active) |
| Cc1ccc(C)c(OCC(=O)N/N=C/c2ccsc2)c1 | 3% |
| N#CC1=C(N)C2=C(N3CCCCC3)CCCC2C1(C#N)C#N (stereo not given) | 11.7% |
| C(=N\Nc1nc2ccccc2[nH]1)/c1ccccn1 | -33.9% |
| CCOc1cc(N2CCOCC2)c(OCC)cc1NC(=O)c1ccco1 | 25.1% |
| CCOC(=O)C(C(=O)OCC)c1cc(Br)c2noc3c2c1C(=O)c1ccccc1-3 | 52.1% (active) |
| COc1cc(N2CCCC2)c(OC)cc1/C=C1/NC(=S)NC1=O | 27.9% |
| O=S1(=O)NC(=NCCc2ccccn2)c2ccccc21 | -6.8% |
| COc1ccc2nc(S(=O)Cc3ncc(C)c(OC)c3C)[nH]c2c1 (stereo not given) | 50% (active) |
| COc1cc(NC(=O)CSc2nc3ccccc3c(=O)n2C)ccc1NC(=O)c1ccco1 | 22.5% |
| COC(=O)CP(=O)(c1ccccc1)c1ccccc1 | -5.8% |
| CCOc1cc(NC(=S)NCC2CCCO2)c(OCC)cc1NC(=O)c1ccccc1C (stereo not given) | 5.7% |
| c1ccc(COCCN2CCN(CCOCc3ccccc3)CC2)cc1 | 3.2% |
| COc1cc(C(=O)ON=C2C(C)=CC(=O)C=C2C)cc(OC)c1OC | 71.8% (active) |
| Cc1cccc(N2C(=O)CC(N3CCOCC3)C2=O)c1 (stereo not given) | -1.5% |
| COc1cccc(C2NC(=O)c3ccccc3O2)c1OCc1ccccc1F (stereo not given) | 19% |
